PI5P4K alpha inh – PI5P4K alpha (human) kinase inhibition; P48426; PI5P4Kalpha enzyme, ADP-Glo luminescence, 60 min; hits give low values; max response, %; 330,000 tested, 1.2% active; AID 652105; active = max response of -50% or lower; inconclusive = between -30% and -50%; inactive = -30% or higher; note: value at the top dose of about 77 µM; % is set by controls: 0 for no effect and ±100 for the full control effect
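Human PI5P4Kalpha with substrate in 0.038 M HEPES pH 7.4, 0.28 mM EGTA, 0.1% CHAPS, 5% DMSO; reaction started with 5 microM ATP (final), 60 min at room temperature. ADP formed read by ADP-Glo luminescence.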
WRN inhibitor – inhibitors of human WRN helicase; WRN helicase unwinding, fluorescent forked duplex, kinetic; Potency, µM (highest dose often 114 µM), for the others: at the highest dose activity change, negative = inhibition, actives largely listed as inhibitors; 360,000 tested, 0.46% active; note: potency is the fitted concentration of half-maximal effect; % is set by controls: 0 for no effect and ±100 for the full control effect; nearly all actives have a fitted effect of over 55% in size
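Fluorescence dequenching readout, ex 525 nm/em 598 nm, kinetic mode: forked duplex DNA (100 nM final) with adjacent fluorophore and quencher unwound by WRN (20 nM final) with 2 mM ATP. Compound preincubation 15 min, room temperature.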
Pol iota inh – inhibitors of human DNA polymerase iota; Pol iota fluorescent replication assay, 10 min; Potency, µM (top dose mostly 115 µM), without a hit: top-dose activity, negative = inhibition, actives largely listed as inhibitors; 390,000 tested, 1% active; Q9UNA4; note: potency is the fitted concentration of half-maximal effect
Target sequence (Q9UNA4 whole entry, looked up): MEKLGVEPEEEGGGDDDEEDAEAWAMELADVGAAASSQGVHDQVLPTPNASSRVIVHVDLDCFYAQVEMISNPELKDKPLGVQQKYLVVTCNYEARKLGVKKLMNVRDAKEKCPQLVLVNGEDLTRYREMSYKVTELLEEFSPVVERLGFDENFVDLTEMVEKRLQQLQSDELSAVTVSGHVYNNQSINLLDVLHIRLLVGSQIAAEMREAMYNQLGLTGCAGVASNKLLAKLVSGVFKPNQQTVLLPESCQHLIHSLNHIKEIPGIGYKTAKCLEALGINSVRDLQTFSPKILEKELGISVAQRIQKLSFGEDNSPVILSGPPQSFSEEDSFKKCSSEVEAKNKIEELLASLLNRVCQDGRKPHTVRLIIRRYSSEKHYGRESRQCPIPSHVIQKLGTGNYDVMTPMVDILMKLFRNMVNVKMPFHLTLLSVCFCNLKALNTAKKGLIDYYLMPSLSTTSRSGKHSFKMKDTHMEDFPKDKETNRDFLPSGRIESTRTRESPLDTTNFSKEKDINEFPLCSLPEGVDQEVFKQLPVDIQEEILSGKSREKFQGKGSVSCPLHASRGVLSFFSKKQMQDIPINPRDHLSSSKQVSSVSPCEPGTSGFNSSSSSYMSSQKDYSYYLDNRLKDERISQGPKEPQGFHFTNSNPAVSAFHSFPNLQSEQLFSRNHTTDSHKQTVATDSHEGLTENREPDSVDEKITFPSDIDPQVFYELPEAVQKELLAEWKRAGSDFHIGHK
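Pol iota at 10 nM preincubated 15 min with compounds at room temperature; reaction started with fluorescent substrate, 50 nM final. Fluorescence read kinetically at 0 and 10 min; buffer-only wells as negative control.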
POLK inh – inhibitors of human DNA polymerase kappa; Potency, µM (top dose mostly 107 µM), for the others: top-dose activity, negative = inhibition, usual class: inhibitors; 400,000 tested, 0.53% active; AID 588579; Q9UBT6; purified Pol kappa, fluorescent DNA synthesis assay, 10 min; note: potency is the fitted concentration of half-maximal effect; % is set by controls: 0 for no effect and ±100 for the full control effect
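Pol kappa 10 nM + cpd, 15 min RT; start w/ substrate 50 nM final; fluorescence kinetic read, 0 and 10 min. Neg ctrl: buffer, no enzyme.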
Pol beta inh – blocks human DNA polymerase beta activity; AID 485314; Potency, µM (titrated, usually from 114 µM), for the others: at the highest dose activity change, negative = inhibition, actives largely listed as inhibitors; 340,000 tested, 1.3% active; Pol beta primer extension/strand displacement, fluorescence kinetic; P06746; note: potency is the fitted concentration of half-maximal effect; % is set by controls: 0 for no effect and ±100 for the full control effect
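Enzyme-only controls used 10 nM Pol beta; buffer lacking enzyme served as negative control. Compound preincubated 15 min, then 50 nM substrate added; 0 and 10 min reads at room temperature.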
Pol eta inh – inhibitors of human DNA polymerase eta. Potency, µM (titrated, usually from 114 µM), without a hit: top-dose activity change, negative = inhibition, actives largely listed as inhibitors. 390,000 tested, 1.2% active. recombinant Pol eta, fluorescent DNA replication assay. AID 588591. Q9Y253; note: potency is the fitted concentration of half-maximal effect; % is set by controls: 0 for no effect and ±100 for the full control effect
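Pol eta at 10 nM preincubated with compounds 15 min at room temperature; reaction started with fluorescent substrate (50 nM final) and read kinetically at 0 and 10 min.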
* marks the source's active call; other numbers are inactive results; ? = inconclusive; . = no result given; ! = not confirmed by another sample; [ ] = remark or other dose. Compounds with a hit are over-represented: about 2.8% of the library has one in this group of screens. Unless noted, calls come from the whole dose curve; as a rule, active = well fitted curve in the direction sought with a large enough effect; inconclusive = small, poorly fitted or top-dose-only effect, or another doubt; inactive = no such curve, though single readings can be large; an effect the other way counts as inactive or inconclusive.

SMILES | PI5P4K alpha inh | WRN inhibitor | Pol iota inh | POLK inh | Pol beta inh | Pol eta inh
CCOc1cc(/C=C(/C#N)c2nc3ccccc3[nH]2)ccc1Oc1ccc([N+](=O)[O-])cn1 | . | -14% | 125% | -8% | ? | -11%
CCOC(=O)C1=C(C)Nc2ccccc2N/C1=N\S(=O)(=O)c1cc(C(=O)O)ccc1Cl | -3 | -6%[11.6 µM] | ? | -22% | . | 35µM*
N#Cc1cnn(-c2ccc(F)cc2)c1N | -52* | -18% | 48% | -22% | -6% | -22%
CCOc1cc(/C=C2/NC(=O)NC2=O)cc(Br)c1OCc1ccc(C(=O)O)cc1 | ? | ? | ? | -1% | 25µM* | ?
CCOCCc1nn2c(=O)cc(COC(=O)C3CCCCC3)nc2s1 | . | . | 3% | -19% | 1% | 0%
CCCN(C(=O)COC(=O)c1cc(CC)c(C)s1)c1c(N)n(Cc2ccccc2)c(=O)[nH]c1=O | ? | -8%[11.6 µM] | 40µM* | ? | . | 18µM*
CC1CCCC(N2CCN(S(=O)(=O)c3ccccc3)CC2)C1 (stereo unspecified) | -5 | -5% | 114% | -4% | 11% | -20%
O=C(/C=C/c1ccc(O)c([N+](=O)[O-])c1)c1ccc2ccccc2c1 | ? | ? | ? | -4% | ? | 22µM*
CC(C)(C)c1cc(CN2CCN(CCO)CC2)cc(C(C)(C)C)c1O | . | -5% | -14% | 0% | 0.89µM* | -1%
CCOC(=O)c1c(NC(=O)CCCOc2ccc(C)cc2)sc2c1CCC(C)C2 (stereo unspecified) | . | . | -2% | 1% | 9% | -4%
O=C(/C=C/c1ccco1)NC(=S)Nc1ccccn1 | -10 | -8% | -6% | -24% | 40µM* | 4%
Cc1cc2oc(C(=O)NCCc3ccc(S(N)(=O)=O)cc3)cc(=O)c2cc1C | -29 | -13% | 27% | 1% | 96% | -15%
O=C(CNC(=O)C12CC3CC(CC(C3)C1)C2)N1CCN(S(=O)(=O)/C=C/c2ccccc2)CC1 | -1 | -9% | 11% | -12% | 17%[57.1 µM] | -23%
C#CCOCCOCCOCCNc1nc(N2CCN(C(=O)C(Cc3ccc(O)cc3)n3cc(C(N)CC(C)C)nn3)CC2)nc(N2CCN(C(=O)C(Cc3cc4ccccc4[nH]3)n3cc(C(N)Cc4ccc(O)cc4)nn3)CC2)n1 (stereo unspecified) | . | . | . | . | 35µM* | .
COCCN1C=C2C(=O)C(C)(OC(=O)c3cccs3)C(=O)C=C2C=C1CCCC(=O)OC (stereo unspecified) | -4 | 8% | ? | -17% | 3% | -6%
CCOc1ccc(NC(=O)Cn2c(=O)n(CCCC(=O)NC3CCN(Cc4ccccc4)CC3)c(=O)c3ccccc32)cc1 | 2 | -12% | 6% | -4% | 40% | -6%
CCCOc1ccc(-c2nc(SCc3ccccc3)[nH]c(=O)c2C#N)cc1OC | -26 | -24% | 35% | -7% | 50µM* | -3%
C=CCN(CC=C)C(=O)c1ccc(OC2CCN(Cc3ccccn3)CC2)cc1 | 1 | 1% | 59% | -2% | 10% | -12%
O=C(CCC(=O)N1CCN(c2ccc(O)cc2)CC1)c1cccs1 | -7 | -3% | 71µM* | -12% | ? | -21%
CC[n+]1c(/C=C/c2ccc(OC)c(OC)c2)ccc2ccccc21 | -4 | -2% | -1% | -9% | ? | -2%
COc1cc2nc(NC3CCN(Cc4ccccc4)CC3)nc(N3CCCN(C)CC3)c2cc1OC | . | . | 6% | 1% | . | .
C[n+]1c(/C=C/c2ccc3c(c2)OCO3)ccc2ccccc21 | -3 | 4% | 23% | -15% | 9% | 8%
Cc1nnc(N/N=C/c2ccccc2O)n1N | 1 | -6% | 14µM* | -19% | 0% | -11%
CC1(C)C(=O)Nc2ccccc2N1C(=O)COC(=O)c1cccnc1 | ? | -3%[11.6 µM] | 28µM* | -30% | . | ?
CCNc1c(NC(=O)c2cc(OCC)c(OCC)c(OCC)c2)c(=O)oc2ccccc12 | . | . | 20% | 7% | 25% | -4%
SMILES | PI5P4K alpha inh | WRN inhibitor | Pol iota inh | POLK inh | Pol beta inh | Pol eta inh
N#Cc1cc2nc(O)c(O)nc2cc1[N+](=O)[O-] | -57* | -21% | ? | 5%[60.1 µM] | ? | ?
CCO/C(C)=N/n1c2nc3ccccc3nc2c2c(=O)n(Cc3ccccc3Cl)c(C)nc21 | 7 | 58% | ? | -1% | 20% | -13%
NC(=O)[C@@H]1CCNc2c(I)cc([N+](=O)[O-])cc2C(=O)N[C@@H](CCC(=O)O)C(=O)N[C@@H](CO)C(=O)N1 | 2 | -15%[57.1 µM] | ? | ? | -7% | 22µM*
CC(C)NC(=O)N1CCC2(CC1)CCN(C(=O)c1cc(C(F)(F)F)cc(C(F)(F)F)c1)CC2 | . | . | . | -9%[60.1 µM] | . | .
Clc1ccc(Sc2ccc(/C=N/n3cnnc3)o2)cc1 | 2 | -10% | 2% | -14% | 20% | -17%
Oc1c(Cl)cc(Cl)cc1Sc1cc(Cl)cc(Cl)c1O | . | . | . | ? | 22µM* | .
CC(=O)c1cccc(NC(=O)c2cc3c(s2)-c2c(C)cccc2OC3)c1 | . | . | -11% | -3% | 14% | -4%
O=C(NCc1ccco1)C1CCCN(S(=O)(=O)c2ccc(-n3cnnn3)cc2)C1 (stereo unspecified) | -26 | -20%[57.1 µM] | ? | ? | 25µM* | 20µM*
CC(C)=CCc1c(O)cc(O)c2c1O[C@H](c1ccccc1)CC2=O | . | . | . | -10%[19.4 µM] | . | .
O=c1cc(-c2ccc(O)cc2)oc2c(C3OCC(O)C(O)C3O)c(O)c(C3OC(CO)C(O)C(O)C3O)c(O)c12 (stereo unspecified) | -5 | -2% | ? | 50µM* | 18µM* | 7.9µM*
CC(=C\c1ccccc1)/C=C1/SC(=S)N(C(C(=O)O)C(C)C)C1=O (stereo unspecified) | -8 | -31% | ? | -6% | 89µM* | 89µM*
C=CC(=O)Nc1cccc(N(C)c2ccnc(Nc3ccc(N4CCN(C)CC4)cc3)n2)c1 | -65* | ? | ? | -27% | . | -18%

Compound activity (PubChem BioAssay)
